LMP1 NFkB inh: Epstein-Barr LMP1 NF-kappaB reporter inhibition | 0.69% of 350,000 active | LMP1-induced NF-kappaB luciferase reporter cells, luminescence | AID 504558 | inhibition, % at 12.5 µM; in the data active means inhibition above about 41%;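 further: 0% = neutral control wells and 100% = reference inhibitor control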
TWEAK Fn14 block: blocks TWEAK-Fn14 interaction in a reporter cell assay. TWEAK-stimulated Fn14 reporter cells, luciferase luminescence, 8 h. inhibition, % at 10 µM. 2% of 360,000 active. AID 1159606; in the data active means inhibition above about 50%
HSF-1 act: increases HSF-1 driven luciferase reporter signal; NIH3T3-HGL HSF-1 luciferase reporter, MG132, 8 h; 100% = twice DMSO control signal; activation, % at 9 µM; 1.7% of 300,000 active;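 active means mean replicate activation of at least 50% with a set share of replicates each reaching 50%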;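 further: 0% = median of the neutral control wells and 100% = twice that signal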
LGR2 inh: Drosophila LGR2 receptor signaling inhibition; HEK293 LGR2, CRE-luciferase, bursicon-stimulated, 4 h; inhibition, % at 9.99 µM; 0.35% of 380,000 active; AID 720647;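 active means drop in luminescence signal, shown as inhibition above about 50% in the replicate tests, limit read from the data, passing the limit was not always enough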;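 further: agonist challenge used bursicon conditioned medium at about half maximal strength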
HSF1 inhib: HSF1 inhibition. AID 2098. activity change, negative = inhibition, % at 7.5 µM (by protocol). NIH3T3-HGL HSE-luciferase, MG132-induced, luminescence 8 h; hits give low values. 0.77% of 300,000 active;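 active means more than half of replicate wells show activity change below -50%, luminescence cut by over half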;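 further: luciferase reports HSF-1 transcriptional activity via heat shock element; 0% = median of DMSO wells and -100% = zero luminescence signal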
TROY NFkB inh: TROY signaling inhibition; Q293 LMP1-TROYcd NF-kB luciferase reporter, 4 h; inhibition, % at 10 µM; 0.98% of 360,000 active;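 active means compounds whose plate-normalised and pattern-corrected inhibition of the luciferase reporter signal at the single screening dose is 50% or more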
* hit, by the source's call; . = not tested or not shown. Compounds with a hit are over-represented: about 3.6% of the library has one in this group of screens.

SMILES | LMP1 NFkB inh | TWEAK Fn14 block | HSF-1 act | LGR2 inh | HSF1 inhib | TROY NFkB inh
CN1c2ccsc2/C(=N/Nc2ccc(F)cc2)CS1(=O)=O | -38 | -30 | 31 | -83 | 8 | -24
CN(C)c1ccc(N/C=C/C(=O)C(C)(C)C)cc1 | 5 | -20 | -5 | . | 14 | 14
CC(=O)c1ccc(C(=O)NC2CCCN(Cc3ccccc3F)C2)s1 (stereo unspecified) | -2 | 6 | 2 | -11 | -3 | 18
Cc1cccc(N=c2oc3cc(O)ccc3cc2C(N)=O)c1 | -11 | 10 | 58* | . | 23 | 10
COc1ccc2cc(C(=O)N3CCc4ccccc43)[nH]c2c1 | -59 | 13 | 52* | -75 | 44 | -42
C[C@H]1CCCCO[C@H](CN(C)C(=O)CCCN(C)C)[C@@H](C)CN([C@@H](C)CO)C(=O)c2cc(NS(=O)(=O)c3cccs3)ccc2O1 | . | . | . | 12 | . | .
COc1cc(C(C)=O)ccc1OCC(O)CN1CCN(c2ccccn2)CC1 (stereo unspecified) | 2 | 108* | -12 | 8 | -5 | -8
O=C(Nc1ncccc1O)c1ccc(S(=O)(=O)NCc2ccco2)cc1 | 43* | -18 | . | -2 | . | -2
Cc1nc(-c2ccccn2)sc1C(=O)Nc1ccc(F)cc1F | -2 | -34 | 70* | . | 40 | -96
CC(C)Cn1c(-c2cccc(S(=O)(=O)N3CCOCC3)c2)n[nH]c1=S | 71* | -7 | . | -12 | . | 1
CCCN1C[C@H](C)[C@H](OC)CN(C)C(=O)c2cc(NC(=O)c3cccc(OC)c3)ccc2OC[C@H]1C | . | . | . | 2 | . | .
COCC(=O)N(C)C[C@@H]1Oc2ncc(C#Cc3ccccc3)cc2C(=O)N([C@H](C)CO)C[C@@H]1C | . | . | . | -15 | . | .
Cn1cnnc1Sc1ccc(/C=C/C(=O)c2ccc(O)cc2)cc1[N+](=O)[O-] | -6 | 90* | 58* | 66* | 30 | 27
CC(Cc1cnccn1)NC(=O)c1cc(COc2ccc(F)cc2F)on1 (stereo unspecified) | -3 | 9 | 4 | -2 | -1 | 7
C[C@@H]1CN([C@H](C)CO)C(=O)c2cc(C#CCN(C)C)cnc2O[C@H]1CN(C)Cc1ccc(-c2ccccc2)cc1 | . | . | . | -1 | . | .
Cc1ccc(SCC(=O)Nc2ccc(N3CCN(c4ccccc4)CC3)c(F)c2)cc1 | -15 | -4 | 11 | . | 2 | 7
COc1ccc(C(=O)COC(=O)CCN2C(=O)[C@@H]3[C@H](C2=O)[C@@H]2C[C@H]3C(Br)C2Br)cc1 (stereo partly specified) | 1 | -9 | -5 | -5 | -3 | 9
Nc1c(-c2ccccc2)c(CSc2nc3ccccc3[nH]2)nn1-c1ccc(Cl)cc1 | -8 | 20 | 4 | 6 | 12 | 4
COc1ccc2c3c([nH]c2c1)[C@@H](CO)N(Cc1ccccc1)CC31CN(S(C)(=O)=O)C1 | . | . | . | -6 | . | .
COc1ccccc1N=Nc1ccc(O)c2ncccc12 | 32 | 42 | -79 | -21 | -78* | 65*
CCOC(=O)c1ccc(N=c2sc(C(=O)OC)cc(=O)n2Cc2ccco2)cc1 | -16 | 64* | 107* | 70* | 89 | 32
CCN1CCN(CCCNC(=O)c2ccc3c(Cl)c4c(nc3c2)CCCC4)CC1 | -1 | -27 | 97* | 22 | 73 | 9
Oc1ccc(Oc2ccc3c(C(F)(F)F)cc(C(F)(F)F)nc3n2)cc1 | 48* | 39 | -10 | . | -11 | 38
O=C(CC(=O)c1ccccc1)Nc1ccc2c(c1)OCCO2 | -14 | 11 | 54* | -32 | 28 | -6
COc1ccc2oc(-c3ccccc3)cc(=O)c2c1 | . | 74* | . | 64* | . | 5
SMILES | LMP1 NFkB inh | TWEAK Fn14 block | HSF-1 act | LGR2 inh | HSF1 inhib | TROY NFkB inh
COc1ccc(-c2n(Cc3ccccc3)c3ccccc3[n+]2Cc2ccccc2)cc1 | 1 | 38 | -9 | 27 | -1 | 50*
COC(=O)c1ccc(COc2ccccc2/C=C(\C#N)C(=O)Nc2c(C)cccc2C)cc1 | 3 | 61* | 148* | 27 | 126 | 32
CCCc1cc(N2CCOCC2)n2ncc(-c3ccccc3)c2n1 | -3 | 58* | -3 | -12 | -16 | 52*
Cc1ccc(NC(=O)c2cc(C)on2)cc1 | -10 | 18 | 24 | -13 | 16 | -56
CCc1ccc(/C(C)=N/NC(=O)CNC(=O)/C=C/c2ccccc2OC)cc1 | 4 | 1 | 3 | 6 | -2 | 5
Cc1ccc(-c2ccc([C@@H]3[C@H]4CN(C(=O)c5ccc(F)cc5)CCCCN4[C@H]3CO)cc2)cc1 | . | . | . | 0 | . | .
Cc1noc(C)c1NC(=O)Nc1ccc2c(c1)C(=O)N([C@H](C)CO)C[C@H](C)[C@H](CN(C)C(=O)c1ccccc1)OCCCC[C@H](C)O2 | . | . | . | -3 | . | .
CCc1ccccc1NC(=O)CN(C)C(=O)Cn1ncc(Cl)c(Cl)c1=O | 71* | 93* | 22 | . | 28 | 11
CN(C)CC/C=C1\c2ccccc2Sc2ccc(Cl)cc21 | -6 | -4 | 3 | 18 | -3 | -66
CCCCC(=O)NC(c1ccc(OC)c(OC)c1)c1c(O)ccc2ccccc12 (stereo unspecified) | -9 | 17 | 2 | -2 | 3 | -5
CCS(=O)(=O)N1CC2(C1)[C@H](c1ccccc1)[C@@H](CO)N2CC1CCCC1 | . | . | . | 0 | . | .
CCCc1cc(=O)oc2cc(OCC(=O)N3C[C@H]4C[C@@H](C3)c3cccc(=O)n3C4)c(Cl)cc12 | -2 | 40 | 57* | . | 36 | 12
CC(=O)N1N=C(c2ccc(Br)cc2)CC1c1ccc(Br)cc1 (stereo unspecified) | -21 | -7 | . | -17 | . | -43
C[C@H](CO)N1C[C@H](C)[C@@H](CN(C)Cc2ccc(-c3ccccc3)cc2)Oc2ccc(NC(=O)Cc3ccccc3)cc2C1=O | . | . | . | 24 | . | .
Nc1nnn(-c2ccccc2)c1-c1ccccc1 | 4 | 1 | 4 | -1 | 2 | -17
COc1ccc(NC(=O)c2nc(S(=O)(=O)Cc3cccc(C)c3)ncc2Cl)c(OC)c1 | 11 | 44 | 204* | -23 | 171 | 54*
COc1ccc(N=NC2=C(O)CC(C)(C)CC2=O)cc1 | -16 | 2 | 58* | . | 45 | -68
Cc1ccc(OCc2nn3c(-c4ccco4)nnc3s2)cc1 | 3 | -22 | -7 | . | 10 | -23
O=C(c1cnccn1)N1CC(=O)N2[C@H](CO)[C@@H](c3ccc(C#CC4CCCC4)cc3)[C@@H]2C1 | . | . | . | 22 | . | .
Oc1ccc2ccccc2c1C=Nc1ccccc1-c1nc2ccccc2[nH]1 | -11 | 8 | 59* | . | 27 | -8
O=S(=O)(c1ccc(Cl)c(NC(=S)N/N=C/c2ccc(O)cc2)c1)N1CCOCC1 | 3 | 58* | 56* | 1 | 13 | 19
C[C@H]1CCCCO[C@H](CN(C)C(=O)CCC(F)(F)F)[C@@H](C)CN([C@@H](C)CO)C(=O)c2cc(N(C)C)ccc2O1 | . | . | . | -2 | . | .

Source: PubChem BioAssay (several laboratories)
